Source: PubChem BioAssay (Tox21)
Results filed as inconclusive are left out. Active and inactive are the calls of the source. Calls come from the whole dose curve.

Columns and labels:
[1] = biological target: Acetylcholinesterase (Homo sapiens) (UniProt P22303); test: Acetylcholinesterase (AChE) small molecule antagonists: colormetric cell-based qHTS assay (AID 1347395); note: nearly all actives have a fitted effect of over 30% in size
Summary of the method: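 AChE inhibition read colorimetrically via DTNB–thiocholine in SH-SY5Y cells. Compound 30 min, substrate 90 min, both 37 C.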

[2] = biological target: Acetylcholinesterase (Homo sapiens) (UniProt P22303); test: Acetylcholinesterase (AChE) small molecule antagonists: enzyme-based qHTS assay (AID 1347397); conditions: Potency: AChE enzyme activity inhibition; outcome: AChE enzyme activity inhibition; note: nearly all actives have a fitted effect of over 55% in size
Summary of the method: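 Enzyme inhibition was scored from DTNB-detected thiocholine formed by recombinant human AChE acting on acetylthiocholine. The 30 min compound preincubation and 10 min substrate reaction were both run at room temperature, with DMSO as vehicle control.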

[3] = biological target: Acetylcholinesterase (Homo sapiens) (UniProt P22303); test: Acetylcholinesterase (AChE) small molecule antagonists: fluorescence cell-based qHTS assay (AID 1347398); conditions: Potency: AChE activity; outcome: AChE activity; note: nearly all actives have a fitted effect of over 50% in size
Summary of the method: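 Endogenous acetylcholinesterase of SH-SY5Y neuroblastoma cells is measured in situ. After overnight attachment and 30 min compound exposure, cells receive acetylthiocholine and Thiolite Green; fluorescence is read after 40 min at room temperature.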

[4] = biological target: Acetylcholinesterase (Homo sapiens) (UniProt P22303); test: Acetylcholinesterase (AChE) small molecule antagonists: enzyme-based qHTS assay with human liver microsomes (AID 1347399); conditions: Potency: qHTS inhibition; outcome: qHTS inhibition; note: nearly all actives have a fitted effect of over 60% in size
Summary of the method: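 Recombinant human AChE (50 mU/mL in the enzyme mix) and human liver microsomes (0.25 mg/mL final) were preincubated with compound and NADPH (0.25 mg/mL final) for 30 min at 37 C. Acetylthiocholine/DTNB was then added; thiocholine was read colorimetrically after 10 min at room temperature.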
% is set by controls: 0 for no effect and ±100 for the full control effect.

Sequence of Acetylcholinesterase (Homo sapiens) (P22303 whole entry, looked up): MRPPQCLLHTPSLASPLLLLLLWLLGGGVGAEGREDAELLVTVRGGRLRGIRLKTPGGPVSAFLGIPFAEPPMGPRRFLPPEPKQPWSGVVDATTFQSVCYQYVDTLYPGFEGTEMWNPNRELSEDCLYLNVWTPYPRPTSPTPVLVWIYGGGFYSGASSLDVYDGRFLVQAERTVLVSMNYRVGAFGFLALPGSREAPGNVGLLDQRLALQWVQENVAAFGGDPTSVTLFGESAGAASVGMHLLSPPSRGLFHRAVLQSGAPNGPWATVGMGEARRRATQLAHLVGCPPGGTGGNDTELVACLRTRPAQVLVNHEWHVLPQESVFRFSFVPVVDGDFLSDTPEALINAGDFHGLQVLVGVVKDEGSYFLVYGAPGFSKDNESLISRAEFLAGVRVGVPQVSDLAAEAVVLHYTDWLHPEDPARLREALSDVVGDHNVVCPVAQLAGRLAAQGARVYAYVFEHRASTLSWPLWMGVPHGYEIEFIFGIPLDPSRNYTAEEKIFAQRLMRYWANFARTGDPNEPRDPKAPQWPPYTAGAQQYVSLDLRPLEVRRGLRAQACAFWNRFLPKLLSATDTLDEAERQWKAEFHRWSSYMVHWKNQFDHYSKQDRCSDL

COc1cc(Cl)c(OC)cc1N
inactive: Potency [1] | Potency [2] | Potency [3] | Potency [4]

CCOc1ccccc1O[C@H](c1ccccc1)[C@H]1CNCCO1
inactive: outcome [1] | outcome [2] | outcome [3] | outcome [4]

Cc1cccc(C)c1NC(=O)C(C)N (stereo unspecified)
inactive: Potency [1] | Potency [2] | Potency [3] | Potency [4]

CN(C)CCCOc1nn(Cc2ccccc2)c2ccccc12
inactive: Potency [1] | Potency [2] | Potency [3] | Potency [4]

CCC1Nc2cc(Cl)c(S(N)(=O)=O)cc2S(=O)(=O)N1 (stereo unspecified)
inactive: Potency [1] | Potency [2] | Potency [3] | Potency [4]

O=C(N[C@@H](c1ccccc1)[C@@H]1CCCCN1)c1cccc(C(F)(F)F)c1Cl
inactive: Potency [1] | Potency [2] | Potency [3] | Potency [4]

CCC(=O)O[C@]1(C(=O)COC)[C@@H](C)C[C@H]2[C@@H]3CCC4=CC(=O)C=C[C@]4(C)C3(F)[C@@H](O)C[C@@]21C (stereo partly specified)
inactive: Potency [1] | Potency [2] | Potency [3] | Potency [4]

CCCCOc1ccc(N)cc1
inactive: Potency [1] | Potency [2] | Potency [3] | Potency [4]

CC1(C)CC(N)CC(C)(C)N1
inactive: Potency [1] | Potency [2] | Potency [3] | Potency [4]

CCNc1nc(NC(C)CC)nc(OC)n1 (stereo unspecified)
inactive: Potency [1] | Potency [2] | Potency [3] | Potency [4]

CCC(C=O)CC
inactive: Potency [1] | Potency [2] | Potency [3] | Potency [4]

Cc1cc(N)c(S(=O)(=O)O)cc1Cl
inactive: Potency [1] | Potency [2] | Potency [3] | Potency [4]

FC(F)OC(Cl)C(F)(F)F (stereo unspecified)
inactive: Potency [1] | Potency [2] | Potency [3] | Potency [4]

C1CCCCCCCCCCC1
inactive: activity, negative = inhibition [1] -0.403% [at 23.6 µM] | activity change, negative = inhibition [2] 0.515% [at 23.6 µM] | activity change, negative = inhibition [3] 7.82% [at 23.8 µM] | activity change, negative = inhibition [4] -0.0559% [at 23.6 µM]
